Results: PMC4336329 (PLoS ONE, 2015)
Screen size: about 310,000 compounds; about 14,000 (4.5%) showed an effect of 50% or more. The effect is printed as a negative number. The entries come from a sample that favours strong results as a whole.

Each molecule was assayed against human ether-à-go-go-related gene (hERG) potassium channel (human, UniProt Q12809) (assay: primary screen, population patch clamp on CHO cells stably expressing hERG; higher = less effect of the substance).
Description: Briefly, Chinese hamster ovary (CHO) cells stably expressing the hERG channel were dislodged from tissue culture flasks and dispensed into PPC plates. […] During the recording, background leak currents were estimated by a 100 ms step to -80 mV from an initial holding potential of -70 mV and subtracted from the subsequent current measurement. The campaign was conducted in two phases using slight differences in recording protocol. In the first phase, the initial voltage pulse used a 100 ms step to -30 mV from a holding potential of -70 mV, a 2 s conditioning step to +25 mV, and a 2 s test step to -30 mV. During the second phase of the screen, the potential during the conditioning step was raised to +45 mV. In both phases of the campaign, a secondary voltage pulse was applied using the same parameters as the second phase initial pulse. The initial and secondary pulses were applied in the absence of compound, and upon application of 1 μM and 10 μM test concentrations. […]
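Also: peak tail current of the secondary pulse compared with the same well before compound.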

Sequence of human ether-à-go-go-related gene (hERG) potassium channel (Q12809 whole entry, looked up): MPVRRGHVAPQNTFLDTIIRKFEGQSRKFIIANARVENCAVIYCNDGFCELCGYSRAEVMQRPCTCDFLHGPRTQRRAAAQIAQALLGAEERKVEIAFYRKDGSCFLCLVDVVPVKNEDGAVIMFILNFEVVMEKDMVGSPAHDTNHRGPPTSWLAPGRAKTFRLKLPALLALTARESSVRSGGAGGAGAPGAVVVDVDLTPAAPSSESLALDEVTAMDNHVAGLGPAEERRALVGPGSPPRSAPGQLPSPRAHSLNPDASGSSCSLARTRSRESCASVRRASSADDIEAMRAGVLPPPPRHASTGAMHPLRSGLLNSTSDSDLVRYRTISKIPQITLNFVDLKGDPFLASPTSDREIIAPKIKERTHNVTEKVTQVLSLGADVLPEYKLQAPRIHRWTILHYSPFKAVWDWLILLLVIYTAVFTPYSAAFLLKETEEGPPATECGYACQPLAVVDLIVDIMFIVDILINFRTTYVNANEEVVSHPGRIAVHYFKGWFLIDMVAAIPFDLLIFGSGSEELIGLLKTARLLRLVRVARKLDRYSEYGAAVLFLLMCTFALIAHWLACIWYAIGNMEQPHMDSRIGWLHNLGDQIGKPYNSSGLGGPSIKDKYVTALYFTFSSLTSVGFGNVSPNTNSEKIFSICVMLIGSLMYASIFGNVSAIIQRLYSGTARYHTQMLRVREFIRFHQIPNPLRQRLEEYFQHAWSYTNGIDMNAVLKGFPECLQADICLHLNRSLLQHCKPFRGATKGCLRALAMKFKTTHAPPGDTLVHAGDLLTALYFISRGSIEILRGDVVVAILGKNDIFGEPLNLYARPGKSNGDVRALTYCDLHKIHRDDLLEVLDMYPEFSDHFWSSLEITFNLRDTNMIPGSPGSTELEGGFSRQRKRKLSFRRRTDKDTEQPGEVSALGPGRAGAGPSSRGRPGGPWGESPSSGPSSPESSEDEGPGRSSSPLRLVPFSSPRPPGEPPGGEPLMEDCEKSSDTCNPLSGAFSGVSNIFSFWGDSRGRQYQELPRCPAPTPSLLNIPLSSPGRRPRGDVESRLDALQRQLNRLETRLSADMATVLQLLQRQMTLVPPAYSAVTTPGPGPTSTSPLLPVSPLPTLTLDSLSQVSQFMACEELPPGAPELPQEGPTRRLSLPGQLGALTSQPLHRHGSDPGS

SMILES | hERG current change (%, negative = inhibition) at 10uM [%]
O=C(CN1C(=O)NC2(CCCC2)C1=O)N1CCN(c2cccc(C(F)(F)F)c2)CC1 | -24.5
O=C(NCCCN1CCOCC1)c1ccc(CS(=O)(=O)Cc2ccc(Cl)cc2)o1 | 4.4
Cc1ccc(C(=O)Nc2nnc(-c3ccc(C(C)(C)C)cc3)s2)cc1 | 4.81
O=C(NCCCn1ccnc1)c1ccc(Cl)c(Cl)c1 | -17.3
CCn1c(SCC(=O)N2CCN(c3ccc(F)cc3)CC2)nc2ccccc2c1=O | -45.2
O=C(COC(=O)CN1C(=O)C2CCCCC2C1=O)Nc1cc(S(=O)(=O)N2CCOCC2)ccc1Cl (stereo not drawn) | -12.6
C/C(=N\OCC(=O)NC12CC3CC(CC(C3)C1)C2)c1cc2ccccc2o1 | 5.38
COc1cccc(-c2cc(C(F)(F)F)n3nc(C(=O)N4CCCCC4c4cccnc4)cc3n2)c1 (stereo not drawn) | -23.1
COc1cccc(-n2c(SCC(=O)Nc3nccs3)nnc2-c2ccoc2C)c1 | -76.8
CCn1c(SCC(=O)Nc2nc(C)c(C)s2)nnc1-c1cccs1 | -73.4
COc1ccccc1C1CCN(Cc2c(C)[nH]c3ccccc23)CC1 | -64.4
Cc1ccc2cc(C(=O)O)c(C)nc2c1 | 11.6
C=CCn1c(SCc2ccc(C#N)cc2)nnc1-c1ccccc1 | -57.8
CC(C)CNc1nc(NC(C)(C)C)nc(Oc2ccc(=O)[nH]n2)n1 | 9.66
O=C(CSc1ccccc1)Nc1nccs1 | -3.78
NC(=O)c1ccc(Oc2ccc(Cl)cc2)c([N+](=O)[O-])c1 | 12.6
CC(C)(C)NC(=O)c1ccc(COCC(F)(F)F)o1 | -4.16
N#Cc1ccsc1NC(=O)CN1CCCCCC1 | -3.42
CCOC(=O)CC(=O)CSc1ncnc2c1oc1ccccc12 | 5.2

SMILES | hERG current change (%, negative = inhibition) at 10uM [%]
CC1Cc2ccccc2N1S(=O)(=O)c1cccc(C(=O)NCc2ccncc2)c1 (stereo not drawn) | -34.9
CCCN1CCN(C(=O)Cn2c(=O)oc3cc(S(=O)(=O)NCc4ccccc4)ccc32)CC1 | -6.53
O=C(CN1CCC(c2nc3ccccc3[nH]2)CC1)NCc1ccc2c(c1)OCO2 | -84.3
CCOC(=O)C1CCN(Cc2ccc(-c3ccccc3)cc2)CC1 | -28.8
Cc1cccc(C)c1NC(=O)CN(C)C(=O)c1ccc(-c2cccc(C(F)(F)F)c2)o1 | -12.5
CCN(CC)c1ccc(N=Cc2ccc(N(CC)CC)cc2O)cc1 | 0.156
CCN(CC(=O)Nc1c(F)cccc1F)C(=O)CCC(=O)c1ccc(F)cc1 | -12.1
CCOc1ccc(NC(=O)CN(C)CC(=O)Nc2cccc(Cl)c2C)cc1OCC | -10.4
O=C(c1ccc2c(c1)N(Cc1ccccc1)CCS2)N1CCC2(CC1)OCCO2 | -56.1
CCOC(=O)N1CCN(C(=O)c2cc(S(=O)(=O)N3CCc4ccccc43)ccc2OC)CC1 | -52.1
CCCCS(=O)(=O)Nc1ccc(C(=O)NCC2CCCO2)cc1 (stereo not drawn) | -4.69
c1coc(CNc2nc(-c3ccncc3)cs2)c1 | -3.17
CCOc1cc(C(=S)N2CCN(C)CC2)ccc1OCC(=O)N1CCCC1 | 16
O=c1c2ccccc2nc(SCc2ccc([N+](=O)[O-])cc2)n1-c1ccccc1 | 10.9
COc1cc2c(cc1OC)CN(Cc1cc(=O)oc3cc(C)c(Cl)cc13)CC2 | -14.3
CC(C)(C)c1ccc(C(=O)N2CCN(CCNC(=O)C(=O)Nc3ccc(F)cc3)CC2)cc1 | -52.5
Cc1ccc(NC(=O)N2CCN(C/C=C/c3ccccc3)CC2)cc1 | -44.6
O=C(CCc1nc2ccccc2c(=O)[nH]1)N1CCN(S(=O)(=O)c2ccccc2Br)CC1 | -51.3
Cc1[nH]c2ccccc2c1SCc1nnc(SCc2ccccc2)n1C | 4.6

SMILES | hERG current change (%, negative = inhibition) at 10uM [%]
O=C(CSc1ccccn1)Nc1ccc(Cl)c([N+](=O)[O-])c1 | -19.6
CCCCOc1ccc([N+](=O)[O-])cc1C(=O)O | 24.9
O=c1c(Cc2c(F)cccc2Cl)c(O)ccn1C1CC1 | -11.7
CN(C)CCN(C(=O)c1ccc2ccccc2c1)c1nc2cc3c(cc2s1)OCCO3.Cl | 7.59
CCC1CCCCN1CCCNC(=O)Cn1ncc2c(C)n(Cc3ccccc3Cl)c(C)c2c1=O (stereo not drawn) | -14.6
O=C(NCC(c1cccnc1)N1CCN(c2ccc(F)cc2)CC1)c1ccccc1 (stereo not drawn) | -40.2
CCC1c2ccc(C)n2CCN1C(=O)Nc1ccccc1C(=O)OC (stereo not drawn) | 6.11
O=C(N/N=C/c1ccc(Cl)cc1Cl)C(=O)NC1CC1 | 17.4
O=C(CSc1nnc(CNC(=O)c2cccs2)o1)Nc1cccc(F)c1 | 4.85
C#CCOCCOCCOCCNc1nc(N2CCN(C(=O)C(Cc3ccc(O)cc3)n3cc(C(N)C(C)CC)nn3)CC2)nc(N2CCN(C(=O)C(Cc3ccc(O)cc3)n3cc(C(N)C(C)CC)nn3)CC2)n1.Cl (stereo not drawn) | -13.3
COC(=O)c1cc(S(=O)(=O)NCC2CCN(Cc3ccccc3F)CC2)c[nH]1 | -21.4
CN(C)CC/C=C1/c2cc(F)ccc2Sc2ccc(Cl)cc21.Cl | -34.5
COc1ccc(CNCCC(c2ccc(F)cc2)c2ccc(OC(C)C)cc2)cc1OC (stereo not drawn) | -73
CN(C)C=O.CNC(=O)CSc1nc2nc(C)cc(C)n2n1 | 0.176
COc1ccc(S(=O)(=O)NCc2cccnc2)cc1NC(=O)c1ccccc1 | -3.99
Br.CCn1c(=N)n(CC(=O)c2ccc(Cl)c(Cl)c2)c2ccccc21 | -51.4
COCCOC(=O)c1c(C)oc2ccc(NS(=O)(=O)c3cccs3)cc12 | -51.4
CCOC(=O)C1CCCN(CCC(=O)Nc2ccccc2)C1.Cl (stereo not drawn) | -9.04
O=C(NCc1ccc(F)cc1)C(=O)NCC1OCCN1C(=O)c1cccs1 (stereo not drawn) | -4.15
